Measured values reported in PubChem BioAssay.
Active and inactive are the calls of the source.

What was measured:
[1] = tested on: Plasmodium falciparum Sir2 (PF13_0152, Sir2A); assay: Plasmodium falciparum Sir2A binding compounds – biochemical, small-molecule microarray, 635 nm fluorescence, primary screen (AID 1098); settings: fluorescence 635 nm, higher = more signal;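 further: score merges spot fluorescence intensity with its signal-to-noise ratio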
[2] = probe aDKK1 binding to arrayed compounds – biochemical, biotinylated probe, 635/667 nm fluorescence, primary screen (AID 1099); settings: small-molecule microarray, higher = more signal;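 further: score merges 667nm spot fluorescence with signal to noise across triplicate slides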
[3] = probe aCHRDL2 binding to arrayed compounds – biochemical, biotinylated probe, 635/667 nm fluorescence, primary screen (AID 1100); settings: small-molecule microarray, higher = more signal
[4] = change in splice reporter luminescence, either direction, cell-based, HEK293, spliceosome inhibition project, primary screen (AID 1101); settings: HEK293 splicing luciferase reporter, 24 h, higher = more signal, called active from +8 up or from −8 down;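 further: HEK293 cells carrying a splicing-competent luciferase reporter gene; test concentration not given here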
[5] = target: Fibroblast growth factor 10 (Homo sapiens) (UniProt O15520); assay: compounds binding fibroblast growth factor 10 – biochemical, small-molecule microarray, 635 nm fluorescence, primary screen (AID 1102); settings: FGF10 binding, fluorescence 635 nm, higher = more signal
[6] = tested on: glycogen synthase kinase-3 (GSK3A per assay name; protocol says GSK3B); assay: compounds binding glycogen synthase kinase-3 – biochemical, small-molecule microarray, 635 nm fluorescence, GSK3A, primary screen (AID 1103); settings: fluorescence 635 nm, higher = more signal; further: the record names both GSK3A and GSK3B
[7] = target: Epidermal growth factor receptor (Homo sapiens) (UniProt P00533); assay: compounds binding epidermal growth factor receptor – biochemical, small-molecule microarray, 635 nm fluorescence, primary screen (AID 1104); settings: EGFR binding, higher = more signal;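 further: score merges 667 nm emission intensity with spot signal to noise over triplicate slides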
[8] = target: Follistatin-related protein 3 (Homo sapiens) (UniProt O95633); assay: compounds binding follistatin-related protein 3 – biochemical, small-molecule microarray, 635 nm fluorescence, primary screen (AID 1105); settings: FSTL3 binding, higher = more signal;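 further: score merges emission near 667 nm and signal to noise per printed spot across three slides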
[9] = target: Dickkopf-related protein 1 (Homo sapiens) (UniProt O94907); assay: small molecules binding DKK1 protein – biochemical, small-molecule microarray, 635 nm fluorescence scan, primary screen (AID 1106); settings: higher = more signal;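 further: score merges emission near 667 nm with signal to noise over three replicate slides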
[10] = tested on: Inhibin beta A chain (activin A); assay: small molecules binding activin A – biochemical, small-molecule microarray, 635 nm fluorescence scan, primary screen (AID 1107); settings: INHBA, higher = more signal;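 further: mouse activin A protein probed at 4.33 µg/mL on printed slides; score merges bound-protein fluorescence near 667 nm with spot signal-to-noise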
[11] = tested on: Human papillomavirus type 1a protein E7 (residues 44-93); assay: small molecules binding HPV E7 44-93 – biochemical, small-molecule microarray, residues 44-93, 635 nm fluorescence, primary screen (AID 1108); settings: fluorescence 635 nm, higher = more signal;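 further: E7 fragment applied at 1 µg/mL in TBST for 1 h at 4 C; score combines spot fluorescence with its signal to noise ratio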
[12] = hepatitis C replication reporter changes, two-sided – Huh7 cells, luciferase reporter, HCV replication inhibitor project, primary screen (AID 1109); settings: Huh7 HCV replicon luciferase reporter, 48 h; higher = more signal;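 further: huh7 hepatoma cells harbouring a luciferase neomycin HCV replicon reporter; luciferase luminescence as measure of HCV replicon replication; test concentration not given here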
[13] = target: Left-right determination factor 2 (Homo sapiens) (UniProt O00292); assay: small molecules binding LEFTY2 protein – biochemical, small-molecule microarray, 635 nm fluorescence scan, primary screen (AID 1110); settings: higher = more signal
[14] = target: Calmodulin-1 (Homo sapiens) (UniProt P0DP23); assay: small molecules binding calmodulin-1 with EGTA – biochemical, small-molecule microarray, Cy5-labelled CALM1, profiling panel (AID 1111); settings: Cy5-CALM1 binding fluorescence, higher = more signal;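 further: labelled calmodulin applied in Tris saline Tween buffer holding calcium plus EGTA and DTT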
[15] = target: Calmodulin-1 (Homo sapiens) (UniProt P0DP23); assay: small molecules binding Ca-loaded calmodulin-1 – biochemical, small-molecule microarray, Cy5-labelled CALM1, plus calcium, artefact control for SMM control-protein annotation, profiling panel (AID 1112); settings: Cy5-CALM1 binding fluorescence, higher = more signal;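 further: score merges spot fluorescence with signal to noise from triplicate slides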
[16] = probe aWnt5a binding to arrayed compounds – biochemical, biotinylated probe, 635/667 nm fluorescence, primary screen (AID 1113); settings: small-molecule microarray, higher = more signal;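 further: score merges 667 nm fluorescence intensity with signal-to-noise per printed feature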
[17] = probe aShh binding to arrayed compounds – biochemical, biotinylated probe, 635/667 nm fluorescence, primary screen (AID 1114); settings: small-molecule microarray, higher = more signal;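 further: probe is biotin-labelled aShh protein from a stem cell growth factor screen; measures binding of labelled protein to compounds printed on the slide; score merges feature fluorescence at 667 nm with signal-to-noise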
[18] = probe aNog binding to arrayed compounds – biochemical, biotinylated probe, 635/667 nm fluorescence, primary screen (AID 1115); settings: small-molecule microarray, higher = more signal;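 further: probe is biotinylated aNog protein used at 0.15 µg/mL for 1 h at 4 C; z-score combines 667 nm fluorescence of each spot with its signal to noise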
[19] = target: Torsin-1A-interacting protein 1 (Homo sapiens) (UniProt Q5JTV8); assay: compound microarray binding of lysate hLAP1 – cell lysate, small-molecule microarray, COS7 lysate, 635/667 nm fluorescence, primary screen (AID 1116); settings: 635 nm fluorescence, higher = more signal
[20] = target: Alpha-bungarotoxin (Bungarus multicinctus) (UniProt P60615); assay: compounds binding labelled alpha-BTX control protein – biochemical, small-molecule microarray, Alexa647 label, 635/667 nm fluorescence, artefact control for SMM control protein annotation, profiling panel (AID 1117); settings: alpha-BTX-A647 binding fluorescence, higher = more signal
Sequence of Alpha-bungarotoxin (Bungarus multicinctus) (P60615 whole entry, looked up): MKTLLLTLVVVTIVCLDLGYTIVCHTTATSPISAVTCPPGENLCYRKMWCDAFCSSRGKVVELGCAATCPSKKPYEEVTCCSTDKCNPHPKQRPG

Sequence of Torsin-1A-interacting protein 1 (Homo sapiens) (Q5JTV8 whole entry, looked up): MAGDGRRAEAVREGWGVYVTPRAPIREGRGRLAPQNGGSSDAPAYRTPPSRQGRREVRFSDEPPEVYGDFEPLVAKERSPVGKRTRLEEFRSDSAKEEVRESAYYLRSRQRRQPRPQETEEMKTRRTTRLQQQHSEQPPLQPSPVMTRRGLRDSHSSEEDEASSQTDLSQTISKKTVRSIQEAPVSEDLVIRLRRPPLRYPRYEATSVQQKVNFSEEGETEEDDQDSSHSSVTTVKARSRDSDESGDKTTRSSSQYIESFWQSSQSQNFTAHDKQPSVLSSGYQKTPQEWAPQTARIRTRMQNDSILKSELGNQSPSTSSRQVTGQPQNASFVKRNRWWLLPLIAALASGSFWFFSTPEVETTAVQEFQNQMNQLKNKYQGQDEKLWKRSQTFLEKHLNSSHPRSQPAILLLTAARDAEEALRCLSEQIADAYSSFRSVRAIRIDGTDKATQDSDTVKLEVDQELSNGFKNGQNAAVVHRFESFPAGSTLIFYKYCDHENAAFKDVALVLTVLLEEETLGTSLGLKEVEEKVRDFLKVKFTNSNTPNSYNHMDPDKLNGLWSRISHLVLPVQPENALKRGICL
Sequence of Epidermal growth factor receptor (Homo sapiens) (P00533 whole entry, looked up): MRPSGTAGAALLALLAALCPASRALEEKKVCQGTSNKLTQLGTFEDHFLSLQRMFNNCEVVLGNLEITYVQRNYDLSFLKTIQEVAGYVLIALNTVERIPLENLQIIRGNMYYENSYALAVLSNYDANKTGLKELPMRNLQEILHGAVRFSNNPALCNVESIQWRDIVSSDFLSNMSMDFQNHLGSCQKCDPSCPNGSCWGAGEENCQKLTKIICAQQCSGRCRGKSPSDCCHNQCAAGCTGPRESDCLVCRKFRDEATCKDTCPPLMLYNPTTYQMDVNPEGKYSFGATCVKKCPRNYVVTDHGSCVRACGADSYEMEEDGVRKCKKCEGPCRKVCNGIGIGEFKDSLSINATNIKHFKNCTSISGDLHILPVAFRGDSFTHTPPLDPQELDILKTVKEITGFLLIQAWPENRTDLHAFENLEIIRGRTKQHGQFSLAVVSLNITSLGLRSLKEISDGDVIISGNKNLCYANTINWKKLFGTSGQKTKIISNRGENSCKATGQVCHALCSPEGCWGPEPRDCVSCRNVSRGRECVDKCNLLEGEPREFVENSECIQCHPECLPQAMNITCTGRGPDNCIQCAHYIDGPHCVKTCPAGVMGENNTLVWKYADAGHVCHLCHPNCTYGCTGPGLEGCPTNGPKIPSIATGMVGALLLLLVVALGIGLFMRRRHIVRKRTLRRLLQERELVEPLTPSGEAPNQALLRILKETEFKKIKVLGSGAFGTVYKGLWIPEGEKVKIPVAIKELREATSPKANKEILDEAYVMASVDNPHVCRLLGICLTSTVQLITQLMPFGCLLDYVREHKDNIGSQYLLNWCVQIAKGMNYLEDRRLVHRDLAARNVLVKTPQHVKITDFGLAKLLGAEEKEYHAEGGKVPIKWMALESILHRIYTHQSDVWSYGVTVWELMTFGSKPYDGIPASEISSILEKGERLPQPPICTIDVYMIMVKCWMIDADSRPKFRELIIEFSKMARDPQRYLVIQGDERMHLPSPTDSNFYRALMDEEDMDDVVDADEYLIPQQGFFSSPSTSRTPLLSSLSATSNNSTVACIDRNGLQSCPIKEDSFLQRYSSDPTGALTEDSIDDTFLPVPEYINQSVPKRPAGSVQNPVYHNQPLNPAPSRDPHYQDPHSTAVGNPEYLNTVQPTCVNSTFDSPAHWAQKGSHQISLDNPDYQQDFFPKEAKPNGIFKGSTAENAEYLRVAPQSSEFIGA
Sequence of Fibroblast growth factor 10 (Homo sapiens) (O15520 whole entry, looked up): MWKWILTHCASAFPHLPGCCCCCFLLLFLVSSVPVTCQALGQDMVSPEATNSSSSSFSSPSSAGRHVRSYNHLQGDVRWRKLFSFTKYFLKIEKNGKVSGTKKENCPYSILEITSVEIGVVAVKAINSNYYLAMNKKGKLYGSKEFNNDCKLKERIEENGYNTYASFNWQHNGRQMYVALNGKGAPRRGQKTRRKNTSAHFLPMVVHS
Sequence of Follistatin-related protein 3 (Homo sapiens) (O95633 whole entry, looked up): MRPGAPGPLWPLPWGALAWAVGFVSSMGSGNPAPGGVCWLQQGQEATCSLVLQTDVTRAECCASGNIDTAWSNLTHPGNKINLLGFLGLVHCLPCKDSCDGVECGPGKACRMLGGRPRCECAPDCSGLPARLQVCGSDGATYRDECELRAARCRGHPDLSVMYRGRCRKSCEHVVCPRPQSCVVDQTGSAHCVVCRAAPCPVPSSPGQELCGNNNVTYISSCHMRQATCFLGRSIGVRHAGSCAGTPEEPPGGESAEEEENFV
Sequence of Dickkopf-related protein 1 (Homo sapiens) (O94907 whole entry, looked up): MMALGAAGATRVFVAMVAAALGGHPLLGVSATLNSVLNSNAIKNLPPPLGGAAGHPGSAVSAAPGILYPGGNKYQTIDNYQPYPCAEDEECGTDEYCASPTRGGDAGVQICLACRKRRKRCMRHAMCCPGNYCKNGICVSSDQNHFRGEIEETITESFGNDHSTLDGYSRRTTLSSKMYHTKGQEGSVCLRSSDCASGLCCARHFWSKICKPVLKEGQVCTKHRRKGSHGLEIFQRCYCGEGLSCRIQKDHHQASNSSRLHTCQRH
Sequence of Left-right determination factor 2 (Homo sapiens) (O00292 whole entry, looked up): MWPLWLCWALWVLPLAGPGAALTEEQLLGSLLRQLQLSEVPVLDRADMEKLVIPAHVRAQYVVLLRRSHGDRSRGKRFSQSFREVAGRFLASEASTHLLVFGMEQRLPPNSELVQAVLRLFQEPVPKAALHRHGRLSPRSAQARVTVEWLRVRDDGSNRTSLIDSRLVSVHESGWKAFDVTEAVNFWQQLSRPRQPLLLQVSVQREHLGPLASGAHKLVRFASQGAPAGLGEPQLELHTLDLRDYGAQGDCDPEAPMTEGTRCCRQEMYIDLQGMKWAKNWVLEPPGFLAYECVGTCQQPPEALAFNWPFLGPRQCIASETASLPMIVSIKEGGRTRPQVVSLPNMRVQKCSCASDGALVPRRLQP

Compound	composite z-score [1]	composite z-score [2]	composite z-score [3]	z-score [4]	composite z-score [5]	composite z-score [6]	composite z-score [7]	composite z-score [8]	composite z-score [9]	composite z-score [10]	composite z-score [11]	z-score [12]	composite z-score [13]	composite z-score [14]	composite z-score [15]	composite z-score [16]	composite z-score [17]	composite z-score [18]	composite z-score [19]	composite z-score [20]
NCCCCCCNC(=O)[C@@H]1C[C@@H]2C(=O)N[C@@H](Cc3ccccc3)C(=O)N2[C@@H]1c1ccc(O)cc1	0.791	0.678	0.709	-0.573 (inactive)	0.25	0.717	0.0626	0.367	0.627	1.15	1.12	0.355	0.093	2	1.32	-0.11	0.318	0.075	0.526	1.3
C=C(CCCC)/C(=C/C[C@H](OC(=O)c1ccncc1)c1ccc(CO)o1)c1cnc2ccccc2c1	1.14	0.248	-0.0775	-0.964 (inactive)	1.09	1.19	0.474	1.46	0.823	1.46	0.229	-1.89	0.429	0.697	0.244	-0.0236	0.0898	0.995	0.731	1.8
CCN(CC)c1ccc(N2CC=CC34O[C@@H]5C=CCOC(=O)[C@@H]5[C@H]3C(=O)N(C(C)CO)[C@@H]4C2=O)cc1 (stereo not given in full)	-0.928	0.0831	0.495	-0.405 (inactive)	-0.749	-2.21	-1.5	-1.5	-1.01	0.509	-1.09	-0.533	-1.21	-1.1	-0.201	-0.154	-0.153	0.166	-0.438	0.0517
C=CC[C@@]1(C(=O)NCc2ccccc2)N=C(c2ccc(OCCCO)cc2)O[C@@H]1c1ccccc1	1.54	0.787	1.31	-1.19 (inactive)	-0.28	0.659	-1.08	-0.571	-0.918	0.997	0.483	-3.03	-0.762	1.68	0.369	-0.101	0.123	0.49	1.68	1.1
O=C(O)[C@H]1C[C@H]2C(=O)NCC(=O)N2[C@H]1c1cccc(OCCO)c1	1.69	0.809	0.725	-0.387 (inactive)	0.082	0.444	0.0343	0.778	0.552	1.5	0.22	3.1	-0.166	0.338	0.921	0.291	0.0118	0.906	1.51	1.81
COc1ccc(C#Cc2ccc3c(c2)[C@]2(C(=O)N3)[C@H](c3ccc(O)cc3)N3[C@H](c4ccccc4)[C@H](c4ccccc4)OC(=O)[C@H]3[C@@H]2C(=O)N2CCN(c3ncccn3)CC2)cc1	0.595	0.762	0.657	-0.835 (inactive)	0.388	0.424	0.0077	0.219	-0.0775	0.0381	0.778	-1.15	-0.0042	1.95	0.707	0.0236	0.842	0.353	1.28	1.75
COc1ccc([Si](C)(C)[C@H]2[C@H](CC(=O)N(CCO)Cc3ccccc3)O[C@@]3(C(=O)N(Cc4ccc(N5CCC5=O)cc4)c4ccccc43)[C@@H]2C)cc1	0.811	0.0433	0.4	-0.439 (inactive)	-0.802	-0.39	-0.443	-0.155	0.183	0.577	-0.403	-3.87	0.271	0.0311	0.705	-0.187	0.0434	-0.231	1.25	1.33
C[C@@H](OCc1ccccc1)C1NC(=O)[C@@]23C(=O)N[C@@H](Cc4ccccc4)C2[C@H](C)[C@@]2(C)O[C@H]2C3/C=C/C/C=C\CNC(=O)[C@@H]2CCCN2C1=O (stereo not given in full)	-0.381	-0.308	-0.39	0.253 (inactive)	0.097	-0.616	-0.324	0.819	0.34	1.75	-2.3	-1.06	-0.0437	-1.46	-1.23	-0.197	-0.138	-0.247	-0.417	-0.236
C=C(CCCC)/C(=C/C[C@@H](OC(=O)c1ccncc1)c1ccc(OCCO)cc1)c1cnc2ccccc2c1	0.711	0.358	0.686	-1.18 (inactive)	1.24	0.633	1.15	1.53	1.68	1.8	0.602	-1.3	0.737	0.0142	-0.184	-0.096	0.164	0.168	-0.0621	3.3
COc1ccc(C(=O)Nc2cccc(CN3C(=O)[C@@]4(O[C@@H](CCO)[C@H]([Si](C)(C)c5ccc(OC)cc5)[C@H]4C)c4ccccc43)c2)cc1	0.775	0.481	0.666	1.92 (inactive)	0.0414	0.2	-0.121	0.131	0.19	1.49	0.721	-5.15	-0.0057	1.08	1.03	-0.0721	-0.0146	0.0043	0.0777	0.689
CC1CC/C=C\[C@H]2OC34C=CCN(C(C)C)C(=O)[C@H]3N(C(CO)C(C)C)C(=O)[C@@H]4C2C(=O)O1 (stereo not given in full)	-0.144	0.0383	0.228	-0.0607 (inactive)	-0.505	-0.95	-0.818	-0.253	-0.429	0.64	-1.48	-0.403	-0.944	-1	-0.339	-0.202	-0.0626	-0.178	0.193	-2.8
